Experimental data published in the supplement of paper PMC6555819.

What was measured:
Assay in all cases: PBM binding z-score (relative to random genomic background probes); higher = stronger binding; sequences stand for … in GC…GCGATTGACAGCGTAGAATGAAGG
[1] = system: FXR:RXRa (NR concentration 270 nM, RXRa partner concentration 90 nM)
Procedure, shortened: (§1)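 Binding z-scores were set against random background probes. The data came from custom Agilent 4×180K protein-binding microarrays carrying double-stranded probes with 34-nt variable regions, incubated 1 h with ligand-free nuclear receptor dimers. Partner-specific antibodies detected binding, and scanned fluorescence was regression-normalized.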

[2] = system: LXRa:RXRa (NR concentration 270 nM, RXRa partner concentration 90 nM)
Procedure, shortened: as §1

[3] = system: LXRa homodimer (NR concentration 270 nM)
Procedure, shortened: as §1

[4] = system: LXRb:RXRa (NR concentration 270 nM, RXRa partner concentration 90 nM)
Procedure, shortened: as §1

[5] = system: LXRb homodimer (NR concentration 270 nM)
Procedure, shortened: as §1

[6] = system: PPARa:RXRa (NR concentration 270 nM, RXRa partner concentration 90 nM)
Procedure, shortened: as §1

[7] = system: PPARg:RXRa (NR concentration 180 nM, RXRa partner concentration 90 nM)
Procedure, shortened: as §1

[8] = system: PPARg:RXRa 270nM:90nM, anti-RXR (NR concentration 270 nM, RXRa partner concentration 90 nM)
Procedure, shortened: as §1

[9] = system: PPARg:RXRa 30nM:10nM, anti-RXR (NR concentration 30 nM, RXRa partner concentration 10 nM)
Procedure, shortened: as §1

[10] = system: PPARg:RXRa 90nM:30nM, anti-RXR (NR concentration 90 nM, RXRa partner concentration 30 nM)
Procedure, shortened: as §1

[11] = system: PPARg:RXRa DBDmut IVT, anti-RXR (DBD mutation: RXRa K156A/R161A, NR concentration 270 nM, RXRa partner concentration 90 nM)
Procedure, shortened: as §1

[12] = system: PPARg:RXRa IVT, anti-PPARg (NR concentration 270 nM, RXRa partner concentration 90 nM)
Procedure, shortened: as §1

[13] = system: PPARg DBDmut:RXRa IVT, anti-PPARg (DBD mutation: PPARg1 K132A/R137A, NR concentration 270 nM, RXRa partner concentration 90 nM)
Procedure, shortened: as §1

[14] = system: PPARg DBDmut IVT, anti-PPARg (DBD mutation: PPARg1 K132A/R137A, NR concentration 270 nM)
Procedure, shortened: as §1

[15] = system: PPARg homodimer (NR concentration 180 nM)
Procedure, shortened: as §1

[16] = system: PXR:RXRa (NR concentration 270 nM, RXRa partner concentration 90 nM)
Procedure, shortened: as §1

[17] = system: PXR homodimer (NR concentration 270 nM)
Procedure, shortened: as §1

[18] = system: RARa:RXR (NR concentration 270 nM, RXRa partner concentration 90 nM)
Procedure, shortened: as §1

[19] = system: RARa homodimer (NR concentration 270 nM)
Procedure, shortened: as §1

[20] = system: RARb:RXRa (NR concentration 270 nM, RXRa partner concentration 90 nM)
Procedure, shortened: as §1

Sequence | PBM binding z-score [1] | PBM binding z-score [2] | PBM binding z-score [3] | PBM binding z-score [4] | PBM binding z-score [5] | PBM binding z-score [6] | PBM binding z-score [7] | PBM binding z-score [8] | PBM binding z-score [9] | PBM binding z-score [10] | PBM binding z-score [11] | PBM binding z-score [12] | PBM binding z-score [13] | PBM binding z-score [14] | PBM binding z-score [15] | PBM binding z-score [16] | PBM binding z-score [17] | PBM binding z-score [18] | PBM binding z-score [19] | PBM binding z-score [20]
ATCTCTAGGTAAAATTTCAGTGAATCCCGAGGAT | 0.303 | 0.0302 | -0.0647 | 0.162 | 1.26 | 0.181 | 0.177 | 0.563 | 0.504 | 0.487 | 1.67 | 1.35 | 0.773 | 1.87 | 0.138 | -0.0385 | -0.0342 | 0.0546 | 0.744 | 0.377
ACTAGTTTGTCAGCTGAGGTCACACACAATTCGG | 3.55 | 3.38 | 2.38 | 3.67 | 1.33 | 3.71 | 1.49 | 2.21 | 0.672 | 1.86 | 1.11 | 2.31 | 0.92 | 1.54 | 2.72 | 4.87 | 2.34 | 4.4 | 1.24 | 3.28
CGTCCAAGGTCAGAGAGGACAGTGAATGCCGAGT | 4.64 | 3.42 | 0.241 | 2.28 | -0.021 | 3.85 | 2.24 | 2.75 | 0.355 | 1.59 | 2.32 | 2.3 | -0.223 | -1.03 | 2.09 | 3.22 | 4.69 | 2.69 | 0.425 | 4.64
TATACAGGGTCAAAGGCCAGAGTGCGAATGTCGA | 7.16 | 6.05 | 2.6 | 4.8 | 2.58 | 6.08 | 8.23 | 7.43 | 5.95 | 7.86 | 2.54 | 4.9 | 2.49 | 2.56 | 5.37 | 4.79 | 1.14 | 6.61 | 1.49 | 4.59
GCTCGGAGGACAACGTCAGAGCTTTGTCCGTAGA | -0.816 | -1.18 | -1 | -1.15 | -1.11 | -0.78 | -0.651 | -1.1 | -1.29 | -1.22 | -0.91 | -0.67 | -2 | -1.23 | -2.11 | -0.976 | -1.16 | -1.29 | -1.57 | 0.852
GGAACGAGGGCAAGTTGATCGCAGAGTTTGATGG | 0.747 | 0.257 | -0.518 | 0.128 | -0.392 | 1.6 | 0.859 | 0.878 | -0.211 | 0.517 | 3.49 | 2.88 | 0.162 | -0.887 | -0.254 | 0.576 | -0.0478 | 0.607 | -0.361 | 2.51
CCAGACACGTGAAAGGTAACTCAGTCTGGTACGC | -0.513 | -0.178 | -0.428 | 0.0481 | -0.283 | 0.287 | 0.636 | 0.0199 | -0.466 | -0.253 | -0.261 | -0.369 | -0.212 | -0.126 | -0.0268 | -0.338 | -0.312 | -0.206 | 0.0098 | 0.231
